Experimental findings from PubChem BioAssay (NCATS) are described below.

Structures are written as SMILES. Where “and” joins values, the source holds several entries; their conditions need not be identical. Equal values may be shown once. Results filed as inconclusive are left out. Entries that show only a call come without a potency. Calls of active or inactive are those of the source. The call rests on the fitted dose curve; in most records, active means well fitted cell-killing curve with a large enough effect; inconclusive means small, poorly fitted or top-dose-only effect; inactive means flat fitted curve, though single readings scatter.

The experiment is described as follows: Cellular viability qHTS for adrenocortical cancer (ACC) cell line NCI-H295R (AID 1963990). Further: nearly all actives have a fitted effect of over 60% in size. The following applies: CellTiter-Glo ATP luminescence, 48 h; series mostly up to 46.1 µM. An excerpt:
PI: Naris Nilubol, MD Surgical Oncology Program, National Cancer Institute (NCI) National Institute of Health (NIH), Bethesda, Maryland Adrenocortical cancer (ACC) is a rare malignancy with poor survival outcomes and few treatment options. Currently, mitotane is the only FDA-approved therapy for ACC. Although adjuvant radiation therapy is rarely utilized, it has the potential to improve survival in select cases. Through a quantitative high-throughput drug screen (qHTS), we identified auranofin (AF), a thioredoxin reductase (TXNRD) inhibitor, as a promising candidate drug. This study aims to evaluate whether AF can enhance the efficacy of radiation therapy in the treatment of ACC. Two human ACC cell lines, SW-13 and NCI-H295R, were screened using the National Center for Advancing Translational Sciences (NCATS) Pharmaceutical Collection (NPC) and the Mechanism Interrogation PlatE (MIPE) library (~4,991 compounds). CellTiter-Glo (Cat # G7570, Promega, Madison, WI) was utilized to measure cell viability. Described herein are the results of the corresponding viability assay.
PROTOCOL TABLE (as described by Inglese J, Shamu CE and Guy RK. 2007) SEQUENCE No. (e.g., 1, 2, 3, etc.); […] (e.g., Cells, Incubation, Reagent, etc.); VALUE; DESCRIPTION. 1; Cells; 5 uL; white, solid-bottom, 1536-well tissue-culture treated plates. 2; Time; overnight culture at 37C with 5% CO2. 3; Compounds and control; 23 nL; Kalypsis pin tool (Wako USA) equipped with a 1536-well pin head to transfer to the assay plates. 4; Time; 48 hours; 37C with 5% CO2. 5; Reagent; 4 uL; CellTiter-Glo luminescent substrate mix. 6; Time; 20 min at room temperature. 7; Detection; Luminescence; ViewLux plate reader NOTES (numbers refer to Sequence numbers above) 1. NCI-H295R cells were harvested from a T175 flask and resuspended in ITS-supplemented DMEM serum-free medium at a concentration of 300 000 cells/mL. Then 5 uL of resuspended cells were dispensed into each well of white, solid-bottom, 1536-well tissue-culture-treated plates using a multidrop combi dispenser. The plates were covered with stainless steel gasket lids. 2-3. The plates were cultured overnight at 37C with 5% CO2. Twenty-three nL of compounds (eight selected concentrations from the NPC / MIPE) or positive control (10 mM stock of bortezomib) in DMSO was transferred to each well of the assay plate using a pin tool (Kalypsys, San Diego, CA, USA). The final concentration of the compounds in the 5 uL assay volume ranged from 0.5 nM to 46 uM. 4-6. After 48 hours of incubation at 37C and 5% CO2, 4 uL of CellTilter-Glo luminescent substrate mix (Promega, Madison, WI, USA) was added to each well. Then the plates were incubated for 20 minutes at room temperature. 7. After incubation, luminescence was measured using a ViewLux plate reader (PerkinElmer, Waltham, MA, USA) with a clear filter was used to measure the number of metabolically competent cells. To determine compound activity in the qHTS assay, the titration-response data for each sample was plotted and modeled by a four-parameter logistic fit yielding IC50 and efficacy (maximal response) values. Raw plate reads for each titration point were normalized relative to positive control ([…], 100% inhibition) and DMSO-only wells (basal, 0%). REFERENCES: Inglese J, Shamu CE and Guy RK, Reporting data from high throughput screening of small molecule libraries, Nature Chemical Biology, 2007, 3(8): 438-441. doi.org/10.1038/nchembio0807-438.
In the case of `O=C(O)c1ccccc1C(=O)Nc1ccc(S(=O)(=O)Nc2nccs2)cc1`, the Potency result was “inactive”.

On to `O=c1[nH]cnc2c1ncn2[C@@H]1O[C@H](CO)[C@@H](O)[C@H]1O`, for which the Potency result was “inactive”.

As to `CNC(=O)[C@H](Cc1c[nH]c2ccccc12)NC(=O)[C@@H](CC(=O)NO)CC(C)C`, the Potency result was “inactive”.

Take `CN(Cc1ccc(/C=C/C(=O)NO)cc1)CC12CC3CC(CC(C3)C1)C2`: the Potency is 0.447 µM (active).

Turning to `CS(=O)(=O)OCCCCOS(C)(=O)=O`, the Potency entry was “inactive”.

For the molecule `COC1CCC(C(=O)c2ccc3nc4c(cc3c2)CCCO4)CC1` (stereo not given), the Potency entry was “inactive”.

`Cn1cnc(=N)c2[nH]cnc21`: the Potency entry is “inactive”.

As to `Cc1cc(=O)[nH]c(=S)[nH]1`, the Potency entry was “inactive”.

As to `CCCCOC(=O)NS(=O)(=O)c1sc(CC(C)C)cc1-c1ccc(Cn2ccnc2)cc1`, the Potency is 25.1 µM (active).

On to `C/C=C1\NC(=O)[C@H]2CSSCC/C=C\[C@H](CC(=O)N[C@H](C(C)C)C(=O)N2)OC(=O)[C@H](C(C)C)NC1=O`, for which the Potency is 0.0631 µM (active).

For `CCOC(=O)c1cccnc1`, the Potency entry is “inactive”.

With `CCCCCCCOc1ccc(CCC(N)(CO)CO)cc1C(F)(F)F`, the Potency is 10 µM (active).

On to `Cc1ccc(C(=O)Nc2cccc(C(F)(F)F)c2)cc1Nc1nc(-c2cccnc2)nc2c1cnn2C`, for which the Potency was 3.16 µM (active).

As for `OCc1ccc(-c2ccc(-c3ccc(CO)s3)o2)s1`, the Potency is 28.2 µM (active).

For `Clc1cccc(C(c2ccc3nc[nH]c3c2)n2ccnc2)c1` (stereo not given), the Potency result was “inactive”.

For `CC[C@H](CC[C@@H](C)[C@H]1CC[C@H]2[C@@H]3CC=C4C[C@@H](O)CC[C@]4(C)[C@H]3CC[C@]12C)C(C)C`, the Potency result was “inactive”.

`NC(=O)OCC(COC(N)=O)c1ccccc1`: the Potency entry was “inactive”.

On to `C#C[C@]1(O)CC[C@H]2[C@@H]3CCc4cc(O)ccc4[C@H]3CC[C@@]21C`, for which the Potency is 3.55 µM (active).

As to `CCCCCCCCCCCCCCCCCCN(C)C`, the Potency entry is “inactive”.

Regarding `O=C(Nc1cn[nH]c1-c1nc2ccc(CN3CCOCC3)cc2[nH]1)NC1CC1`, the Potency was 20 µM (active).

In the case of `CCCNC(C)C(=O)Nc1c(C)csc1C(=O)OC` (stereo not given), the Potency entry was “inactive”.

Take `Cc1cc(Nc2ncc(Cl)c(Nc3ccccc3S(=O)(=O)C(C)C)n2)c(OC(C)C)cc1C1CCNCC1`: the Potency is 2.24 µM (active).

Regarding `COc1ccc2nc3n[nH]c(C)c3c(NCCOCCO)c2c1`, the Potency result was “inactive”.

Turning to `CCC1(C)CC(=O)NC1=O` (stereo not given), the Potency entry is “inactive”.

For the molecule `O=C(Nc1ccc([N+](=O)[O-])cc1Cl)c1cc(Cl)ccc1O`, the Potency is 224 nM (active) and 1 µM (active).

Turning to `CC1(COc2ccc3c(c2)ncn3-c2ccc3cccc(N4CCC(N)CC4)c3n2)COC1`, the Potency was 14.1 µM (active).

As to `CCCCC(=O)OCC(=O)[C@H]1[C@H](C)C[C@H]2[C@@H]3C[C@H](F)C4=CC(=O)C=C[C@]4(C)[C@@]3(F)[C@@H](O)C[C@@]21C`, the Potency result was “inactive”.

Turning to `O=C(O)c1ccccc1-c1ccc(C(F)(F)F)cc1`, the Potency result was “inactive”.

For `CC[N+](C)(C)c1cccc(O)c1`, the Potency entry was “inactive”.

In the case of `NC(=O)NC(=O)Cc1ccccc1`, the Potency entry was “inactive”.

As to `Cc1ccc(NC(=O)c2cccc(N(C)C)c2)cc1NC(=O)c1ccc(O)cc1`, the Potency result is “inactive”.

For `Cc1ccc2nc(NC(=O)CSc3nc4c(c(=O)n3-c3ccccc3)SCC4)sc2c1`, the Potency entry was “inactive”.

`O=C(NCC(O)CO)c1c(I)c(C(=O)NCC(O)CO)c(I)c(N(CCO)C(=O)CO)c1I` (stereo not given): the Potency result was “inactive”.

Regarding `OCCN1CCN(CCCN2c3ccccc3Sc3ccc(Cl)cc32)CC1`, the Potency was 2.59 µM (active).

Regarding `COc1cc(OC)c(/C=C/S(=O)(=O)Cc2ccc(OC)c(OP(=O)(O)O)c2)c(OC)c1`, the Potency was 0.0282 µM (active).

On to `C[C@@H](O)[C@H]1C(=O)N2C(C(=O)O)=C([C@H]3CCCO3)S[C@H]12`, for which the Potency result is “inactive”.

Consider `O=C(NCCN1CCOCC1)c1ccc(Cl)cc1`, for which the Potency result is “inactive”.

`C#Cc1ccc(-c2ccccc2F)cc1`: the Potency entry is “inactive”.

Turning to `O=C(NCCc1c[nH]c2ccccc12)c1cccnc1`, the Potency entry was “inactive”.

Take `CCCCCCCC(=O)[O-].CCCCCCCC(=O)[O-].[Zn+2]`: the Potency result is “inactive”.
